About 83,000 compounds went through this panel and 20% of them were active in at least one assay; those are over-represented in the sample as a whole.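 Activity criterion: percent growth below 10, measured after cells in 96-well plates were exposed to a single compound concentration for 48 hours.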 Active and inactive are the calls of the source.

This assay deals with NCI/ADR-RES ovarian. Nature of the assay: NCI-60 one-dose screen, 48 h (100 = growth as untreated, 0 = no growth, -100 = all killed). Particulars: 10 µM unless noted. The method, then: Growth inhibition of the NCI/ADR-RES human […] tumor cell line is measured as a screen for anti-cancer activity. Cells are grown in 96 well plates and exposed to the test compound for 48 hours. Compounds are tested at a single concentration, which is 10^-5 M for most compounds. The reported endpoint is percent growth (GI% or GIPRCNT), where numbers from 0 - 100% represent growth inhibition, and numbers from -100% - 0 represent cell death. For example, a value of 40 represents 60% growth inhibition. A value of 0 means no net growth occurred over the course of the experiment. A value of -40 indicates 40% of cells at the beginning of the experiment died by the end of the experiment. A value of -100 means all cells are dead at the end of the experiment.
NCI-60 Human Tumor Cell Lines Screen was performed using the standard one-dose NCI protocol, which is described in more detail at https://dtp.cancer.gov/discovery_development/nci-60/default.htm.
Compounds with GIPRCNT values below 10 were considered active. Activity score was based on GIPRCNT using the following formula: […]
Score is 0 for GIPRCNT values of 100 or above, 50 for GIPRCNT values of 0, and 100 for GIPRCNT values of -100.
Take `Cc1cc(NC(=O)Nc2cccc3ccccc23)no1`: the growth is 103% (inactive).

As to `O=C(NN(C(=O)c1ccccc1)c1cccs1)c1ccccc1`, the growth was 103% (inactive).

`O=C1c2nsnc2C(=O)c2c(F)c(F)c(F)c(F)c21`: the growth is -17.1% (active).

Take `Cc1nn(-c2ccc(Cl)cc2)c2nc3c(nc12)C(=O)C(=O)c1ccccc1-3`: the growth is 76.5% (inactive).

For the compound `CCC1=C(c2ccc(OC)cc2)C(C)(C)Oc2c1ccc(O)c2CN1CCCC1`, the growth was 39.1% (inactive).

For the compound `O=C(CSc1nnc(Nc2ccccc2)s1)NCCc1ccc(F)cc1`, the growth was 99.3% (inactive).

Take `CC(=O)Nc1ccc2c(c1)Cc1c(F)c(F)c(F)c(F)c1-2`: the growth is -39.9% (active).

Consider `O=C(/C(=C/c1ccc([N+](=O)[O-])cc1)c1ccccc1)c1ccccc1`, for which the growth was 46.5% (inactive).

For `CCN(CC)CCNc1ccc(Cl)cc1Cl`, the growth is 103% (inactive).

Take `COc1ccc(C2=NNC(c3cc(Cc4ccc(O)c(C5CC(c6ccc(OC)cc6)=NN5)c4)ccc3O)C2)cc1` (stereo not given): the growth is 33.7% (inactive).

As to `Clc1ccc([C@@H]2C[C@@H]3Cc4cc(Br)c5ccccc5c4N2O3)c(Cl)c1`, the growth is 55.5% (inactive).

Consider `CC(C)C(=O)Cc1cnccn1`, for which the growth was 101% (inactive).

For `C=CC1=C(C(=O)O)N2C(=O)[C@@H](NC(=O)/C(=N\O)c3csc(N)n3)[C@H]2SC1` (stereo in doubt), the growth was 98% (inactive).

Take `CCCCCCOc1ccc(/C=N/NC(N)=S)cc1`: the growth was 58.5% (inactive).

As for `N#Cc1c(N2CCOCC2)nc2sc3cc(Cl)ccc3n2c1=N`, the growth is 99% (inactive).

On to `Nc1ccc(S(=O)(=O)Nc2ncccn2)cc1`, for which the growth is 105% (inactive).

As for `NC(=O)c1ncn([C@@H]2O[C@H](CO)[C@@H](O)[C@H]2O)n1`, the growth is 88% (inactive).

Regarding `COc1ccc(-c2cc(Cc3cccs3)c(=O)n(Cn3ccc4ccccc43)n2)cc1`, the growth was 107% (inactive).

For the compound `O=C(CSc1nc2c(n1Nc1ccccc1)-c1ccccc1SC2)Nc1nc(-c2ccc(Cl)cc2)cs1`, the growth is 66% (inactive).

With `O=C(Oc1ccc[nH]c1=O)c1cccc(Cl)c1`, the growth is 99.1% (inactive).

`O=C(/C(=C/c1cccc([N+](=O)[O-])c1)c1ccccc1)c1ccccc1`: the growth is 35.8% (inactive).

In the case of `COc1ccc2c(c1)C(=O)c1c-2c(OCCN(C)C)nc2cc(OC)ccc12`, the growth was -11.3% (active).

On to `COc1ccc(C2=NN(C(C)=O)C(c3cc(OC)c(OC)c(OC)c3)C2)cc1` (stereo not given), for which the growth is 83% (inactive).

Regarding `S=C(Nc1ccc(C2=NCCN2)cc1)Nc1ccc(C2=NCCN2)cc1`, the growth was 93.2% (inactive).

As to `CCCOc1ccc2c(c1)CC[C@@H]1[C@@H]2CC[C@@]2(C)[C@H]1CC[C@]2(C)O`, the growth is 79.7% (inactive).

Turning to `CC1=NN(c2ccccc2Cl)C(=O)/C1=C\c1cn(S(=O)(=O)c2ccc(C)cc2)c2ccccc12`, the growth is 85.1% (inactive).

With `O=C(CCc1nnc(SCc2ccccc2)s1)c1nc2ccccc2[nH]1`, the growth is 87.1% (inactive).

As for `COc1ccc(-c2c(-c3cc(OC)c(OC)c(OC)c3)noc2N)cc1`, the growth was 11.1% (inactive).

Take `CC(=O)c1ccc2c3c(n(C)c2c1)CCCC3`: the growth is 96.9% (inactive).

As to `CCN(CC)c1ccc(N=Nc2cc(Cl)ccc2Cl)c(NC(=O)CCC(=O)O)c1`, the growth was 95.5% (inactive).

With `CN(C)c1ccc(/C=C\c2ccnc3ccccc23)cc1`, the growth is -35.5% (active).

Consider `COc1ccc2c(c1)nc(N)c1c3cc(C)c(C)cc3cn21`, for which the growth was 37.3% (inactive).

Turning to `Nc1ccc(C2=Nc3cccc4cccc(c34)S2)cc1`, the growth was 107% (inactive).

For `CCN(CC)CCOc1ccc(C2=C(c3ccccc3)CCc3cc(OC)ccc32)cc1`, the growth was -26.1% (active).

In the case of `Cn1cnc([N+](=O)[O-])c1S(=O)(=O)Oc1ccc(Cl)cc1`, the growth is 95.8% (inactive).

With `CCOC(=O)c1ccccc1OC(=O)NNc1ccccc1`, the growth was 58.1% (inactive).

`NC(N)=NC(N)=NCCCc1ccccc1`: the growth was 81.2% [100 µM] (inactive).

On to `Clc1cc(Cl)c(OCC#CI)cc1Cl`, for which the growth is 83.6% (inactive).

As for `CCOc1cc(C(C)(C)C)ccc1C1=N[C@H](c2ccc(Cl)cc2)[C@H](c2ccc(Cl)cc2)N1C(=O)N1CCN(CC#Cc2cccc3c2CN([C@@H]2CCC(=O)NC2=O)C3=O)CC1`, the growth is 25.9% (inactive).

For the compound `Fc1ccc(-c2nnc(/C=C/c3cn(-c4ccccc4)nc3-c3ccccc3)o2)cc1`, the growth is 88.2% (inactive).

The values are drawn from PubChem BioAssay (NCI).
